Compounds with a hit are over-represented: about 6.8% of the library has one in this group of screens.
Pf Dd2 inh: P. falciparum Dd2 growth inhibition; SYBR Green, 72 h; hits give low values; activity change, % at 10 µM; hit rate 2.3% among 94,000; AID 1159554; in the data active = activity change below about -80%; inconclusive = no clear call, values can overlap the other calls
C diff HTS: inhibitors of Clostridium difficile growth; hit rate 0.25% among 86,000; Clostridium difficile clinical isolate growth, OD600, 24 h; hits give low values; growth activity, negative = inhibition, % at 16 µg/mL (by protocol);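 active = mean growth activity at or below -80% and every replicate also at or below -80%; inconclusive = mean at or below -80% but some replicate above -80%; inactive = mean growth activity above -80%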;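 also: 0% = DMSO wells and -100% = levofloxacin 16 µg/mL wells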
T cruzi growth-1: T. cruzi proliferation inhibition; T. cruzi beta-gal in NIH3T3, GalScreen luminescence, 90 h; inhibition, % at 8.34 µM; AID 624255; hit rate 5.9% among 77,000;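 active = mean inhibition above about 93%, with at least 55% of replicates each passing it, limit read from the data, passing the limit was not always enough; inconclusive = only one of those two conditions holds; inactive = neither condition holds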
T cruzi growth-2: Trypanosoma cruzi proliferation inhibition; AID 651739; hit rate 72% among 5,600; inhibition, % at 8.35 µM; shares compounds with T cruzi growth-1; T. cruzi beta-gal in NIH3T3, GalScreen luminescence, 90 h;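 active = mean replicate inhibition above about 95% and at least 55% of replicates individually reaching it, limit read from the data; inconclusive = only one of the two criteria is met; inactive = neither criterion is met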
T cruzi growth-3: Trypanosoma cruzi proliferation inhibition | shares compounds with T cruzi growth-1 | T. cruzi beta-gal in NIH3T3, GalScreen luminescence, 90 h | inhibition, % at 2.09 µM | hit rate 21% among 5,600 | AID 651740;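 active = mean inhibition above about 95%, with at least 55% of replicates also reaching it, limit read from the data; inconclusive = meets just one of the two conditions; inactive = meets neither condition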;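 also: plate controls were neutral control median for no effect and positive control median for full effect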
NIH3T3 tox: NIH/3T3 (mouse) viability loss | shares compounds with T cruzi growth-1 | NIH/3T3 viability, CellTiter-Glo ATP luminescence, 90 h | cytotoxicity (signal decrease), % at 8.35 µM | hit rate 14% among 5,600 | AID 651742;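 active = mean signal decrease across replicates above about 35% based on untreated-well scatter, with enough replicates individually passing, limit read from the data; inconclusive = no rule stated though some were filed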;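 also: 0% = median of neutral control wells and 100% = median of positive control wells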
3T3 cytotox 2: NIH/3T3 (mouse) viability loss; inhibition, % at 24.9 µM; NIH/3T3 viability, CellTiter-Glo ATP luminescence, 90 h; shares compounds with T cruzi growth-1; AID 651744; hit rate 56% among 5,600;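 active = mean loss of cell viability signal at or above a set limit, and enough replicates individually reaching it; inconclusive = meets only the mean limit or only the replicate share; inactive = meets neither condition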;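 also: 0% = median of neutral control wells and 100% = median of positive control wells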
Active calls of the source: *; u = inconclusive; x = no result shown.

SMILES	Pf Dd2 inh	C diff HTS	T cruzi growth-1	T cruzi growth-2	T cruzi growth-3	NIH3T3 tox	3T3 cytotox 2
CCCC(O)C#Cc1cnc2c(c1)C(=O)N([C@H](C)CO)C[C@H](C)[C@H](CN(C)C(=O)Nc1c(C)noc1C)O2 (stereo partly drawn)	38	-4	19	x	x	x	x
C[C@H](CO)N1C[C@H](C)[C@@H](CN(C)S(=O)(=O)c2cn(C)cn2)Oc2c(NS(=O)(=O)c3ccc(Cl)cc3)cccc2C1=O	9	0	35	x	x	x	x
O=C(c1ccc2c(c1)OCO2)N1CC[C@H]2[C@H](CO)Nc3ccc(-c4ccc(F)cc4)cc3[C@H]21	-11	0	0	x	x	x	x
C[C@H](CO)N1C[C@H](C)[C@@H](CN(C)C(=O)Nc2ccc(F)cc2)Oc2cc(/C=C/c3ccccc3)ccc2S1(=O)=O	-67	8	124*	109*	98*	-1	u
CC(C)CC#Cc1ccc2c(c1)O[C@H](CN(C)S(=O)(=O)c1cccc(F)c1)[C@H](C)CN([C@H](C)CO)S2(=O)=O	-77	5	112*	100*	116*	19	98*
COc1ccccc1NC(=O)N(C)C[C@@H]1OCc2ccccc2-c2ccccc2C(=O)N([C@H](C)CO)C[C@H]1C	38	-6	52	x	x	x	x
CC(=O)N(C)C[C@@H]1OCc2ccccc2-c2c(n(C)c3ccccc23)C(=O)N([C@@H](C)CO)C[C@H]1C	40	x	-36	x	x	x	x
CCCNC(=O)N[C@H]1CC[C@@H](CCn2cc(C3CCCC3)nn2)O[C@@H]1CO	6	x	-83	x	x	x	x
C[C@@H]1CN([C@@H](C)CO)C(=O)c2cccc(NS(=O)(=O)c3ccc(F)cc3)c2O[C@H]1CN(C)Cc1ccc(C(=O)Nc2ccccc2N)cc1	-68	4	x	x	x	x	x
COc1ccc(S(=O)(=O)Nc2ccc3c(c2)C(=O)N([C@@H](C)CO)C[C@@H](C)[C@H](CN(C)Cc2ccc(Cl)c(Cl)c2)O3)cc1	-22	10	121*	96*	68	40*	105*
COc1cccc(S(=O)(=O)Nc2ccc3c(c2)[C@H]2C[C@@H](CC(=O)NC4CCCCC4)O[C@H](CO)[C@H]2O3)c1	-18	43	15	x	x	x	x
COc1ccc2c3c([nH]c2c1)[C@@H](CO)N(C(=O)Cc1ccccc1)CC31CN(C)C1	-6	4	x	x	x	x	x
CN1C(=O)c2cc(NC(=O)C3CC3)ccc2OC[C@@H]2O[C@H](CC(=O)NCCN3CCCC3)CC[C@@H]21	2	-3	u	72	88	7	-6
C[C@H](CO)N1C[C@H](C)[C@H](CN(C)C(=O)Cc2ccncc2)Oc2cc(C#Cc3ccccc3F)ccc2S1(=O)=O	-68	3	x	x	x	x	x
Cc1noc(C)c1S(=O)(=O)N(C)C[C@@H]1OCc2ccccc2-c2c(n(C)c3ccccc23)C(=O)N([C@@H](C)CO)C[C@H]1C	17	10	11	x	x	x	x
C[C@H](CO)N1C[C@H](C)[C@@H](CN(C)Cc2ccc(C(F)(F)F)cc2)Oc2ccc(N(C)C)cc2CC1=O	-17	8	133*	108*	97*	4	72*
O=C(C[C@H]1CC[C@@H](NS(=O)(=O)c2ccc(F)cc2)[C@H](CO)O1)NCc1ccccc1F	27	1	x	x	x	x	x
C[C@@H]1CN([C@H](C)CO)C(=O)c2cccc(NC(=O)c3ccncc3)c2O[C@@H]1CN(C)Cc1ccccc1	3	9	35	x	x	x	x
O=C(C1CCOCC1)N1CC(=O)N2[C@H](CO)[C@@H](c3ccc(C#CC4CCCC4)cc3)[C@@H]2C1	-13	-16	x	x	x	x	x
C[C@@H]1CN([C@H](C)CO)C(=O)c2cc(NS(=O)(=O)c3ccc(Cl)cc3)ccc2O[C@@H](C)CCCCO[C@@H]1CN(C)C(=O)CCC(F)(F)F	-36	-10	99*	82	52	16	71*
O=C(CN1CCOCC1)N[C@H]1CC[C@H](CCNS(=O)(=O)c2ccccc2F)O[C@@H]1CO	26	x	-22	x	x	x	x
C[C@H]1CN([C@@H](C)CO)C(=O)c2cc(/C=C/c3ccccc3)cnc2O[C@H]1CN(C)S(=O)(=O)c1ccccc1	-45	3	94	x	x	x	x
C[C@@H]1CN([C@H](C)CO)C(=O)c2ccccc2-c2ccccc2CO[C@@H]1CN(C)S(=O)(=O)c1ccc(C#N)cc1	23	x	8	x	x	x	x
COc1ccc(S(=O)(=O)Nc2ccc3c(c2)CC(=O)N([C@H](C)CO)C[C@H](C)[C@H](CN(C)C(=O)NC2CCCCC2)O3)cc1	6	-7	26	x	x	x	x
COCC#Cc1ccc([C@@H]2[C@@H](CO)N3CCCCN(C(=O)COC)C[C@H]23)cc1	56	-13	102*	38	-5	16	-2
SMILES	Pf Dd2 inh	C diff HTS	T cruzi growth-1	T cruzi growth-2	T cruzi growth-3	NIH3T3 tox	3T3 cytotox 2
C[C@H](O)C#Cc1ccc2c(c1)O[C@H](CN(C)Cc1ccncc1)[C@H](C)CN([C@@H](C)CO)S2(=O)=O	-15	2	68	x	x	x	x
COc1cccc(C#Cc2ccc3c(c2)O[C@H](CN(C)C(C)=O)[C@@H](C)CN([C@@H](C)CO)S3(=O)=O)c1	-60	-9	u	102*	51	12	49*
C[C@@H]1CN([C@H](C)CO)S(=O)(=O)c2ccc(/C=C/c3ccccc3)cc2O[C@H]1CN(C)C(=O)Nc1ccc(F)cc1	-82*	19	126*	109*	95	45*	89*
C[C@@H]1CCCCO[C@@H](CN(C)S(=O)(=O)c2ccc(F)cc2)[C@@H](C)CN([C@@H](C)CO)C(=O)c2cc(NS(=O)(=O)c3ccc(Cl)cc3)ccc2O1	-73	0	103*	103*	74	3	53*
COc1ccc(NC(=O)Nc2cccc3c2O[C@H](CN(C)Cc2ccc(-c4ccccc4)cc2)[C@H](C)CN([C@@H](C)CO)C3=O)cc1	-42	23	90	x	x	x	x
O=C(c1cnccn1)N1CC(=O)N2[C@H](CO)[C@@H](c3ccc(-c4cccc(F)c4)cc3)[C@@H]2C1	-17	5	x	x	x	x	x
CC(C)C#Cc1ccc2c(c1)O[C@@H](CN(C)C(=O)c1ccccc1)[C@H](C)CN([C@@H](C)CO)S2(=O)=O	-67	-5	92	x	x	x	x
COc1ccccc1C#Cc1ccc2c(c1)O[C@H](CN(C)Cc1cncnc1)[C@H](C)CN([C@@H](C)CO)S2(=O)=O	-43	-3	94	x	x	x	x
O=C(Nc1ccc2c(c1)OCO2)N[C@@H]1CC[C@@H](CCNC(=O)C2CCCCC2)O[C@@H]1CO	23	2	x	x	x	x	x
N#C[C@@H]1[C@H](c2ccc(C#Cc3ccccc3F)cc2)[C@H](CO)N1C(=O)C1CCC1	-72	-1	94	x	x	x	x
O=C(c1cccc(F)c1)N1CCCCN2[C@H](CO)[C@H](c3ccc(-c4ccccc4)cc3)[C@@H]2C1	-7	3	102*	113*	89	16	11
